Screening data (PubChem BioAssay)
IMPase inh: membrane-permeable compound that blocks inositol monophosphatase; CHO-M1 cells, IP1 accumulation, HTRF TR-FRET ratio; inhibition (IP1 accumulation), % at 46.1 µM; 120,000 tested, under 10 active; AID 901; active means well fitted curve in the direction sought with a large enough effect in the signal ratio, not every such curve was filed as active; inconclusive means small, poorly fitted or top-dose-only effect, or a change in a side signal; inactive means no such curve, though single readings can be large or run the other way; the % refers to the signal ratio;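 further: cells stimulated with carbachol in lithium chloride buffer; plate controls were DMSO basal wells for no effect and reference inhibitor wells for full effect; higher means more IMPase inhibition seen as more IP1 and lower FRET ratio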
Target sequence (P97697 whole entry, looked up): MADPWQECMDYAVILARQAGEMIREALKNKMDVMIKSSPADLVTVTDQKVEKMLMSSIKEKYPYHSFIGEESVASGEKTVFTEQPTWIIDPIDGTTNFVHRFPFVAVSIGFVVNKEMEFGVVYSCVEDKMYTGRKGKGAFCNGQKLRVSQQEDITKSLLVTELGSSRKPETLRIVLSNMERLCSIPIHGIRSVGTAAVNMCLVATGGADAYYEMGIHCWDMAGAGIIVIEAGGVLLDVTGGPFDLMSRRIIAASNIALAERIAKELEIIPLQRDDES
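In this qHTS, compounds (final up to 46 uM) act on CHO-M1 cells that are then activated through the M1 receptor with carbachol, in pH 7.4 buffer containing 50 mM LiCl, for 30 min. IP1 accumulation is quantified by the IP-One immunoassay.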
HPGD inh: inhibitors of human 15-hydroxyprostaglandin dehydrogenase (HPGD) | 150,000 tested, 4.3% active | purified HPGD, NADH fluorescence kinetic, PGE2 substrate | AID 894 | Potency, µM, for inactives: at the top dose activity change, negative = inhibition, usual class: inhibitors; active means well fitted inhibition curve with a large enough effect, not every such curve was filed as active; inconclusive means small, poorly fitted or top-dose-only effect, or another doubt; inactive means no such curve, though single readings can be large or run the other way; further: potency means the concentration at half of the fitted maximal effect
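NADH formation kinetics: reaction with 30 uM PGE2 and 1 mM NAD+ (final), 20 nM enzyme, Tris-HCl pH 8 with Tween 20, after 15 min compound preincubation at room temperature. Fluorescence change, last versus first of five reads.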
IMPase Li cell: cell-permeable IMPase inhibitors with lithium potentiation. 210,000 tested, 0.35% active. CHO-M1 cells, IP1 TR-FRET (IP-One), carbachol + lithium. Potency, µM (top dose mostly 59.4 µM), without a hit: at the top dose activity, negative = IMPase inhibition, most hits filed as inhibitors;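 further: IP1 builds up when IMPase is blocked and the TR-FRET signal falls; potency means the concentration at half of the fitted maximal effect; plate controls were basal vehicle for no effect and high inhibitor control for full effect; nearly all actives have a fitted effect of over 50% in size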
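Readout is a homogeneous TR-FRET IP1 immunoassay (Ex 320, Em 665 and 620), where raised cytosolic IP1 lowers signal. Cells were CHO-M1 treated 30 min at 37C with test compounds plus a little lithium; AC50 values came from Hill-equation fitting.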
ALOX12 inhib: inhibitors of human 12-lipoxygenase (ALOX12). 150,000 tested, 0.12% active. Potency, µM (series often up to 57.1 µM), for inactives: at the top dose activity change, negative = inhibition, actives largely listed as inhibitors. purified 12-hLO, xylenol orange hydroperoxide absorbance; further: potency means the concentration at half of the fitted maximal effect; nearly all actives have a fitted effect of over 55% in size
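Hydroperoxide formation by human 12-lipoxygenase from 40 uM arachidonic acid was followed colorimetrically via ferric-xylenol orange complex, using the 573/405 nm absorbance ratio. Enzyme concentration was 150 nM, with 30 min reaction at room temperature.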
ALDH1A1 inh: inhibitors of human aldehyde dehydrogenase 1A1 | P00352 | Purified ALDH1A1, NADH fluorescence, propionaldehyde substrate | Potency, µM (series often up to 75.3 µM), for inactives: at the highest dose activity, negative = inhibition, usual class: inhibitors | 220,000 tested, 7.3% active | AID 1030; active means well fitted inhibition curve with a large enough effect, not every such curve was filed as active; inconclusive means small, poorly fitted or top-dose-only effect, or another doubt; inactive means no such curve, though single readings can be large or run the other way;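 further: potency means the concentration at half of the fitted maximal effect; plate controls were no enzyme wells and a reference inhibitor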
Target sequence (P00352 whole entry, looked up): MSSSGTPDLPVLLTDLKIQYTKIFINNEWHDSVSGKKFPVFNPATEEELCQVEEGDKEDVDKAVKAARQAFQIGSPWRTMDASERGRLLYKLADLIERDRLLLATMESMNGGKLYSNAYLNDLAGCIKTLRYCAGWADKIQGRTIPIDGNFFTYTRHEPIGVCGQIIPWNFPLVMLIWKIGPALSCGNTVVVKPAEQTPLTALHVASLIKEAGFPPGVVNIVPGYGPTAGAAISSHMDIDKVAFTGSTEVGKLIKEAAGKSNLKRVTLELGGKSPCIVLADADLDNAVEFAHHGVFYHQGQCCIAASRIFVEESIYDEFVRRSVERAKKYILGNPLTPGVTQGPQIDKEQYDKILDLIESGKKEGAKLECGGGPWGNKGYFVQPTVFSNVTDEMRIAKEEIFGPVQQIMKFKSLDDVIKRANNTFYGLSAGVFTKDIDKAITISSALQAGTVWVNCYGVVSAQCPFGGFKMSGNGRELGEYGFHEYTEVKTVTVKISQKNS
NPSR antag: neuropeptide S receptor (human) antagonism, cAMP. Q6W5P4. CHO-NPSR cells, cAMP TR-FRET, antagonist mode. Potency, µM (series often up to 38.3 µM), inactives show at the highest dose activity change, negative = inhibition, actives largely listed as inhibitors. 220,000 tested, 1% active. AID 1461; further: potency means the concentration at half of the fitted maximal effect; nearly all actives have a fitted effect of over 50% in size
Active calls of the source: *; ? = inconclusive; . = not tested or not shown; [ ] = dose if it differs, or a comment. This is a sample that favours compounds with a hit; in the whole collection about 8.9% have one here. Unless noted, the call rests on the fitted dose curve; in most records, active means well fitted curve in the direction sought with a large enough effect; inconclusive means small, poorly fitted or top-dose-only effect, or another doubt; inactive means no such curve, though single readings can be large; an effect the other way counts as inactive or inconclusive. Unless noted, on the % scale 0 is the no-effect control and ±100 the full control effect.

SMILES | IMPase inh | HPGD inh | IMPase Li cell | ALOX12 inhib | ALDH1A1 inh | NPSR antag
O=C(NC1CCCCCCC1)C1CCC(CNc2c(N3CCCC3)c(=O)c2=O)CC1 (stereo not drawn) | -1 | 4µM* | 6% | 4% | ? | 9%
CCOC(=O)C1CCCN(C(=O)c2sc3nc(C)nc(N(CC)CC)c3c2C)C1 (stereo not drawn) | -13 | 14µM* | -4% | 2% | 3% | 8%[46.1 µM]
COCCCn1c(SCc2nnc(-c3ccccc3)o2)nc2sc3c(c2c1=O)CCC3 | 4 | 14µM* | 9%[38.3 µM] | -3% | ? | ?
NC(=O)COC(=O)c1cccnc1Nc1ccccc1F | . | . | 27% | . | 11µM* | 24%
O=C(O)C1C2C=CC(C2)C1C(=O)Nc1ccc(C(=O)N2CCCCC2)c(Cl)c1 (stereo not drawn) | -13 | 0.45µM* | 7%[38.3 µM] | -2% | -6% | -14%[46.1 µM]
O=C(CC1NCCN(Cc2ccccc2)C1=O)Nc1ccccc1 (stereo not drawn) | . | . | . | . | 3% | -21%
CN1c2ccsc2/C(=N/Nc2ccccc2)CS1(=O)=O | . | . | 20% | . | 13µM* | -7%
COc1ccc(C(=O)CN2CCN(S(=O)(=O)c3cccc([N+](=O)[O-])c3)CC2)cc1OC | 4 | ? | -4% | -8% | 20µM* | -5%[46.1 µM]
O=C(Nc1scc(-c2cccs2)c1C(=O)O)c1cccs1 | -12 | -17% | -2%[38.3 µM] | -6% | 6% | -12%[46.1 µM]
Cc1ccc(CN2C(=O)C[C@@H](NS(=O)(=O)c3ccc4ccccc4c3)C/C=C\C2c2ccc(C)cc2)cc1 (stereo partly drawn) | . | -7% | -1% | -1%[0.00818 µM] | 22µM* | .
Cc1ccc(CNc2oc(-c3ccco3)nc2S(=O)(=O)c2ccccc2)cc1 | 16 | -25% | 10% | -5% | 28µM* | -21%[46.1 µM]
Cc1ccccc1-n1nnnc1SCC(=O)NCC1CCCO1 (stereo not drawn) | . | . | -1% | . | 5.6µM* | 12%
Cc1ccc(CNC(=O)Cn2ccc3ccccc3c2=O)o1 | 7 | -14% | -5% | -2% | ? | -6%[46.1 µM]
CCCCOc1ccc(C(=O)N2CCCC2)cc1 | 8 | 2.2µM* | 12%[38.3 µM] | 8% | ? | -12%[46.1 µM]
COc1ccc(CNS(=O)(=O)c2ccc(OC)cc2)cc1 | 3 | -5% | 10%[38.3 µM] | -1% | -7% | -11%[46.1 µM]
CN1C(=O)C(O)(CC(=O)/C=C/c2ccco2)c2ccccc21 (stereo not drawn) | . | . | 5% | . | -7% | -13%
O=C(CCCOc1ccc(Cl)cc1Cl)N1CCN(c2ccccn2)CC1 | ? | ? | 9%[38.3 µM] | -22% | -12% | -25%[46.1 µM]
CC(=O)c1ccc(OC(=O)c2cccs2)cc1 | 5 | -5% | 2%[38.3 µM] | -4% | 8% | -8%[46.1 µM]
CCC(=O)N1CCCc2cc(S(=O)(=O)N3CCN(c4ccccc4F)CC3)ccc21 | 11 | -12% | 12%[38.3 µM] | 1% | 14µM* | -9%[46.1 µM]
CCOC(=O)c1ccccc1NC(=O)C(C)Oc1ccccc1 (stereo not drawn) | -3 | -18% | 12%[38.3 µM] | -2% | ? | -29%[46.1 µM]
Cn1cccc1Cc1nnc(SCC(=O)Nc2cccc(F)c2)n1CCc1ccccc1 | 16 | -11% | 14% | -3% | ? | -38%
CC(C)(C)c1cc(N)n(-c2ccc(C(=O)O)cc2)n1 | . | . | -9% | . | 10% | 6%
O=C(CSc1nncn1-c1ccccc1)NCc1cccs1 | 4 | -2% | 24%[38.3 µM] | -4% | 1% | -4%[46.1 µM]
N#Cc1c(NC(=O)c2ccncc2)sc2c1CCC2 | -2 | -22% | 24% | 2% | 10µM* | -20%[46.1 µM]
CCc1ccc(/C=C2/C(=O)N(c3ccccc3)C(=S)N2CC(=O)OC)s1 | -21 | -17% | -8% | -4% | 8.9µM* | -25%
SMILES | IMPase inh | HPGD inh | IMPase Li cell | ALOX12 inhib | ALDH1A1 inh | NPSR antag
Nn1c(SCc2ccc(Br)cc2)nnc1-c1cccnc1 | . | . | . | . | . | 5%[7.67 µM]
CN(Cc1cnc2nc(N)nc(N)c2n1)c1ccc(C(=O)N[C@H](CCC(=O)O)C(=O)O)cc1 | 3[20.6 µM] | ? | 3% | 2%[25.6 µM] | -5%[20.9 µM] | .
CCc1c(C)nc(Nc2nc(C)c3ccc(OC)cc3n2)[nH]c1=O | 8 | -4% | 31%[38.3 µM] | -3% | 2.2µM* | -17%[46.1 µM]
Cc1nc2c(c(=O)n1CCC(C)C)c1nc3ccccc3nc1n2CC1CCCO1 (stereo not drawn) | . | . | . | . | . | -38%
CCc1nnc(NS(=O)(=O)c2ccc(NC(=S)NC(=O)c3ccncc3)cc2)s1 | . | . | . | . | . | 5%
COc1ccc2c(Cl)c(C(=O)NN)sc2c1 | -4 | -29% | 19%[38.3 µM] | -16% | 1.1µM* | -10%[46.1 µM]
c1csc(-c2nnsc2-c2nc3ccccc3[nH]2)c1 | 2 | ? | 1%[38.3 µM] | -15% | 10µM* | ?
Cc1ccc(/C=C2\SC(=S)N(/N=C/c3cc([N+](=O)[O-])ccc3O)C2=O)o1 | . | . | 25% | . | 7.1µM* | -41%
CN(C)CCCN(C(=O)c1ccc2c(c1)CCCC2)c1nc2ccc(Cl)cc2s1 | -8 | -17% | 25% | -1% | 14µM* | ?
O=C(c1ccncc1)N1CCC2(CC1)CCN(c1ccncc1)CC2 | . | -3% | 28% | 0% | -4% | .
COc1ccc(-c2c(C#N)c(SCC(N)=O)nc3c2CCCC3)cc1 | 1 | 0% | ? | -8% | ? | -37%
COCCNC(=O)c1onc(CSc2ccc(C(C)C)cc2)c1C(=O)O | 13 | 16µM* | -5%[38.3 µM] | 6% | 0% | -9%[46.1 µM]
CC(C)(C)NC(=S)NNC(=O)[C@H]1C[C@@H]1c1ccccc1 | . | . | . | . | . | 22%
COc1ccc(S(=O)(=O)N(C(C)=O)c2ccc(OC(C)=O)c3ccccc23)cc1[N+](=O)[O-] | 3 | . | . | -3% | 7.1µM* | -18%[46.1 µM]
COc1ccc(N(CC(=O)NC2CCCC2)C(=O)Cn2nnc(-c3ccc(C)cc3)n2)cc1 | -3 | 2% | 13% | -3% | 10% | -12%
Cc1cc(C=C2C(=O)c3ccccc3C2=O)c(C)n1C | 17 | -15% | 3% | 2% | ? | -2%
CC1(C)CC(=O)C=C(N=CC2=C(O)CC(C)(C)CC2=O)C1 | 3 | -14% | -9%[38.3 µM] | -2% | 8.9µM* | -30%[46.1 µM]
CCCCCCNc1nc(-c2ccc(OC)cc2)c(CCC(=O)O)s1 | -3 | ? | -2% | -7% | 22µM* | -20%
CN(C)C(=O)c1ccc(NC(=O)c2cccnc2)cc1 | 5 | 32µM* | 31%[38.3 µM] | -4% | -1% | -5%[46.1 µM]
O=C(c1ccc(N2CCCCC2)c([N+](=O)[O-])c1)N(Cc1ccccc1)c1ccccn1 | -4 | -9% | 0%[38.3 µM] | -3% | ? | ?
COc1cc([N+](=O)[O-])ccc1NC(=O)C[n+]1cccc(C)c1 | ? | -13% | 36%[38.3 µM] | 1% | ? | 6%[46.1 µM]
O=C1[C@H]2CCC=C[C@H]2[C@H](c2ccccc2Br)N1Cc1ccccc1 | . | -12% | 31% | -3%[0.00818 µM] | ? | .
